We go through 21 molecules from PubChem BioAssay (NCATS).

Results filed as inconclusive are left out. Entries that show only a call come without a potency. Activity calls are given as the source filed them. The call rests on the fitted dose curve; in most records, active means well fitted inhibition curve with a large enough effect; inconclusive means small, poorly fitted or top-dose-only effect; inactive means flat fitted curve, though single readings scatter.

Chain of Calcium and integrin-binding protein 1 (Homo sapiens) (Q99828 whole entry, looked up): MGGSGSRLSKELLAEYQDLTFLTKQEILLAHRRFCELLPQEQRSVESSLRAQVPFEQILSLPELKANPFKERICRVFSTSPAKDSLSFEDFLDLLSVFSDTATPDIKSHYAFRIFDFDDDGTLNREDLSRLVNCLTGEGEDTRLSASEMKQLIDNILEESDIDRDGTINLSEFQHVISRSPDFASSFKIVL

The assay concerns the target Calcium and integrin-binding protein 1 (Homo sapiens) (UniProt Q99828). Briefly: Primary qHTS for Identification of Calcium Integrin Binding Protein 1 (CIB1) Competitor (AID 1508620). Further: top concentration of the series differs between compounds. The settings on record: CIB1-GST / FITC-alphaIIb peptide fluorescence polarization; series mostly up to 114 µM. An outline of the steps: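 Fluorescence polarization competition: GST-tagged CIB1 (1 uM final) preincubated with compound 15 min at room temperature, then FITC-labelled alphaIIb peptide (100 nM final) added. After 15 min at room temperature, polarization read at Ex 480/Em 540.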
For the molecule `Cc1ccc(OCCn2c(CCNCC3CCCCC3)nc3ccccc32)cc1`, the Potency result was “inactive”. For `O=C(O)c1ccc2c(c1)C(=O)N([C@@H](Cc1ccc(O)cc1)C(=O)O)C2=O`, the Potency result is “inactive”. For `NC(=O)C1CCN(c2nc(-c3ccccc3-c3ccccc3)cs2)CC1` the value was “inactive”. The entry for `Cc1cnc(-c2ccccc2C(F)F)nc1NCc1ccc(-n2ccnn2)cc1` is “inactive”; for `Cc1cc(C)nc(NC(=S)N2CCN(c3cc(Cl)c(Cl)cc3Cl)CC2)c1` it is “inactive”.

With `O=C(CSc1ncnc2sc3c(c12)CCCCC3)NCc1ccco1`, the Potency result is “inactive”.

With `Cc1ccc(NS(=O)(=O)c2ccc3c(c2)CCC(=O)N3)cc1F`, the Potency result was “inactive”. On to `O=[N+]([O-])c1cccc(CSc2nc3ncc(Br)cc3[nH]2)c1`, for which the Potency result was “inactive”. For `COc1ccc(OCc2cc(C3Nc4ccccc4C(=O)N3Cc3ccccc3)ccc2OC)cc1` (stereo unspecified), the Potency entry is “inactive”. Consider `COCC(=O)NCCc1nc2ccccc2n1CCOc1ccc(C)cc1`, for which the Potency result was “inactive”. Consider `CC(=O)Nc1sc2c(c1-c1ccc(OC(F)(F)F)cc1)CCNC2`, for which the Potency entry is “inactive”.

On to `O=C(OCC#CCSc1nnc(-c2cccc3ccccc23)o1)c1ccc(Cl)cc1`, for which the Potency result was “inactive”. Take `N#Cc1nc(Nc2cc(Cl)cc(Cl)c2)nc(NC2CCCC2)n1`: the Potency result was “inactive”. The entry for `Oc1ccc(COC2CCCC2)c2cccnc12` is “inactive”; for `COC(=O)c1ccc2c(c1)S(=O)(=O)NC2=O` it is “inactive”; for `N/C(=N\c1nnc(-c2ccncc2)s1)Nc1ccc(Cl)c(Cl)c1` it is “inactive”. As to `COc1cccc(Nc2nn3c(=O)c4ccccc4nc3s2)c1`, the Potency result is “inactive”. Take `CC(C)(C)OC(=O)N1CCN(c2ccc(NCc3cccc(-c4ccc(C#N)cc4)n3)cc2)CC1`: the Potency entry is “inactive”. Turning to `CN(C)C(=O)C1CCN(c2nc(-c3ccc(Br)cc3)cs2)CC1`, the Potency entry is “inactive”. For `Cc1cc2c(s1)c1cnn(Cc3cc(F)c(Cl)cc3Cl)c(=O)c1n2C` the value was “inactive”; for `CNc1oc(-c2cccc(-c3ccccc3)c2)nc1C#N`, “inactive”.
